# High-throughput results as filed in PubChem.
# Sampled rows, rich in hits. Any-hit rate of the full collection: about 19%.
# DT40 TDP1 no CPT = qHTS for Inhibitors of human tyrosyl-DNA phosphodiesterase 1 (TDP1): qHTS in cells in absence of CPT | AID 686978, 2013 | DT40 Tdp1-/- hTDP1 cells, no CPT, ATP luminescence, 48 h | hit rate 15% among 420,000 | Potency, µM (doses to about 46.2 µM), most hits filed as inhibitors; further: nearly all actives have a fitted effect of over 55% in size
#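 DT40 Tdp1-/-;hTDP1 cells, no CPT (DMSO vehicle only), 400 cells/well; compounds pin-transferred; ≥48 hr, 37 °C; CellTiter-Glo 30 min RT dark, luminescence read.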
# KB-V1 MDR tox = qHTS assay for MDR1-selective chemotherapeutics: Primary screen using the drug-selected MDR subline cells KB-V1 | Potency, µM (highest dose often 46.1 µM), most hits filed as cytotoxic | hit rate 3.4% among 400,000 | KB-V1 MDR cells viability, CellTiter-Glo, 72 h; further: nearly all actives have a fitted effect of over 60% in size
#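 Cells of the MDR subline KB-V1 are plated, dosed with compound at multiple concentrations, and incubated 72 h at 37 degrees C; CellTiter-Glo is then added and luminescence read after 10 min.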
# HT1080 IDH1KD tx = qHTS for induction of synthetic lethality in tumor cells producing 2HG: qHTS for the HT-1080-IDH1KD cell line; HT-1080 IDH1 knockdown viability, ATP luminescence, 48 h; hit rate 2% among 360,000; Potency, µM (doses to about 46.1 µM), actives largely listed as cytotoxic; AID 686971, 2013
#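 Luminescent ATP read-out (CellTiter-Glo, 10 min at room temperature) after 48 h compound exposure at 37 °C gave viability of IDH1-knockdown HT-1080 cells. Activity was normalised to DMSO and cell-free wells, then fitted as concentration-response curves.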
# KB-3-1 tox = qHTS assay for MDR1-selective chemotherapeutics: Primary screen using the parental adenocarcinoma cell KB-3-1; AID 1347075, 2019; Potency, µM (doses to about 46.1 µM), actives largely listed as cytotoxic; hit rate 1.4% among 400,000; KB-3-1 viability, CellTiter-Glo ATP luminescence, 72 h; further: nearly all actives have a fitted effect of over 60% in size
#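 Cytotoxicity measured as CellTiter-Glo luminescence after 72 h at 37 C. Compound titrations were pinned onto drug-naive KB-3-1 parental adenocarcinoma cells grown in DMEM with 10% FBS, and normalized data fitted to concentration-response curves.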
# TDP1 cell CPT = qHTS for Inhibitors of human tyrosyl-DNA phosphodiesterase 1 (TDP1): qHTS in cells in presence of CPT | chicken DT40 Tdp1-/-;hTDP1 cells + 20 nM CPT, ATP luminescence, 48 h | hit rate 12% among 420,000 | Potency, µM (highest dose often 46.2 µM), most hits filed as inhibitors; further: nearly all actives have a fitted effect of over 55% in size
#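 Cell growth measured by CellTiter-Glo luminescence after a minimum 48 h, 37 C compound exposure with 20 nM CPT in Tdp1-knockout DT40 cells stably expressing hTDP1, seeded 400/well; qHTS titration format.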
# HT1080-NT tox = qHTS for induction of synthetic lethality in tumor cells producing 2HG: qHTS for the HT-1080-NT fibrosarcoma cell line | Potency, µM (doses to about 46.1 µM), usual class: cytotoxic | HT-1080-NT fibrosarcoma viability, CellTiter-Glo ATP luminescence, 48 h | hit rate 1.6% among 360,000;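 further: NT is the 2HG producing partner of a matched IDH1 knockdown line; nearly all actives have a fitted effect of over 55% in size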
#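 750 cells/well, RPMI + 5% FBS; 2 h settle, compound pin-transfer, 48 h at 37 degrees C. CellTiter-Glo 10 min RT, luminescence. Normalized to DMSO and media-only wells.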
# Numbers stand for hits; . = inactive; ? = inconclusive; / = no result shown; [ ] = dose if it differs, or a comment. The call rests on the fitted dose curve; in most records, active means well fitted curve in the direction sought with a large enough effect; inconclusive means small, poorly fitted or top-dose-only effect, or another doubt; inactive means no such curve, though single readings can be large; an effect the other way counts as inactive or inconclusive.
SMILES,DT40 TDP1 no CPT,KB-V1 MDR tox,HT1080 IDH1KD tx,KB-3-1 tox,TDP1 cell CPT,HT1080-NT tox
Cc1ccc(CNC(=O)c2c(-c3ccccc3Cl)noc2C)o1,?,.,/,.,?,/
Cc1ccc(C(=O)NCC(c2cccnc2)N2CCc3ccccc32)cc1C (stereo unspecified),15µM,.,/,.,7.3µM,/
COc1cc2oc3ccc(C#Cc4ccccn4)cc3c(=O)c2cc1OC,23µM,?,.,.,?,.
CCC1OC(=O)C(C)[C@@H](O[C@H]2C[C@@](C)(OC)C(O)C(C)O2)C(C)[C@@H](O[C@@H]2OC(C)CC(N(C)C)C2O)[C@](C)(O)CC(C)/C(=N\OCOCCOC)[C@H](C)C(O)[C@]1(C)O (stereo partly specified),.,/,/,/,.,/
Cc1ccc(S(=O)(=O)N2C[C@@H]3[C@H]4CC[C@H](C4)[C@@H]3[C@@H](C)[C@@H]2c2ccco2)cc1,?,.,.,.,?,.
Cc1oc2ccc(O)c(CN3CCCC(C)C3)c2c1C(=O)Nc1ccccc1 (stereo unspecified),16.4µM,.,/,?,10.3µM,/
COc1ccc(NC(=O)CCn2c(=O)c3cccn3c3ccccc32)cc1,?,.,.,.,?,.
O=S1(=O)C=C(SCc2ccccc2)Nc2ccccc21,?,18.4µM,.,?,.,.
Cc1cc(C)cc(NC(=O)[C@H]2O[C@@H]3OC(C)(C)O[C@@H]3[C@H]3OC(C)(C)O[C@H]32)c1,?,.,/,?,.,/
CCCCCCCCN1C(=O)[C@H](CC(=O)N2CCCC2)C[C@@]2(C(=O)OCC)CCCC=C12,8.2µM,?,?,?,8.2µM,?
CCOC(=O)c1ccccc1NC(=O)N1CCn2c(C)ccc2C1CC (stereo unspecified),?,.,.,.,23µM,.
O=C(CCc1nc2ccccc2c(=O)[nH]1)N1CCN(S(=O)(=O)c2ccc(Cl)c(C(F)(F)F)c2)CC1,?,?,.,.,?,.
Cc1ccc(Cn2c(CO)cnc2SCC(=O)Nc2cccc(F)c2)cc1,.,.,/,.,.,/
CCOCC(=O)Nc1ccc2c(c1)N(S(=O)(=O)c1cccs1)CCC2,?,.,.,.,?,.
C=CCN(c1ccccc1)S(=O)(=O)c1cccc(C(=O)Nc2nnc(SCC)s2)c1,?,.,.,?,?,.
CN(Cc1ccccc1)C1=CC(=[N+]2CCCC2)CC(C)(C)C1,0.23µM,.,?,.,0.33µM,?
Cc1cccc(C(=O)N2CCC(=O)N([C@H](COCc3ccc(Cl)cc3)Cc3ccccc3)CC2)c1,?,.,?,?,?,?
CC(C)c1ccc(NC(=O)[C@H]2O[C@@H]3OC(C)(C)O[C@@H]3[C@H]3OC(C)(C)O[C@H]32)cc1,21µM,?,/,.,5.2µM,/
COc1cc(/C=N/NC(=O)C23CC4CC(CC(C4)C2)C3)cc(Br)c1O,.,.,.,?,.,.
COc1cccc(C(=O)NC2CC3CCC(C2)N3Cc2ccccc2)c1 (stereo unspecified),.,.,.,.,.,.
CCOC(=O)C1CCCN(C(=O)Cc2ccc(C)cc2)C1 (stereo unspecified),18µM,.,.,.,?,.
CC(C)c1c(C(=O)N/N=C/C2CC=CCC2)nnn1-c1nonc1N (stereo unspecified),.,.,.,.,.,.
CN(CC(=O)NNC(=O)CNC(=O)c1ccccc1F)S(=O)(=O)c1ccc(Cl)cc1,.,.,.,.,.,.
Cc1ccc(C2Nc3ccccc3C(=O)N2Cc2ccco2)cc1 (stereo unspecified),?,?,?,?,18µM,?
CCOC(=O)c1cccc(NC(=O)CCc2c(C)nc3cc(-c4ccc(Cl)cc4)nn3c2C)c1,16.4µM,.,/,.,20.6µM,/
SMILES,DT40 TDP1 no CPT,KB-V1 MDR tox,HT1080 IDH1KD tx,KB-3-1 tox,TDP1 cell CPT,HT1080-NT tox
Cc1ccc(-n2c(C)nnc2SCC(=O)NNC(=O)c2ccco2)cc1,.,.,.,.,.,.
COc1ccc2c(c1)c(=O)c(C(=O)c1ccccc1)cn2CC(=O)Nc1ccc2c(c1)OCO2,.,.,/,.,?,/
O=C(Nc1cccnc1)c1cc(-c2cccnc2)nc2ccc(Br)cc12,?,.,.,.,?,.
CSc1nc(Cl)c(Cc2ccc(OC(C)C)cc2)c(N2CCOCC2)n1,?,?,?,9.2µM,?,.
Cc1ccc(NC2=C(CC(=O)O)C(c3ccccc3)N(c3ccc(C)cc3)C2=O)cc1 (stereo unspecified),?,.,.,.,16µM,.
COc1ccc(NC(=O)CSc2nc3ccccc3nc2N2CCCC2)c(OC)c1,?,.,.,.,?,.
CCCCn1nc(C(=O)N(CC)CC(=O)Nc2c(F)cccc2F)c2ccccc2c1=O,?,.,.,.,?,.
Cc1ccn2c(=O)c(C(=O)NC3CCCCC3C)c(O)nc2c1 (stereo unspecified),?,?,.,?,16µM,.
Cc1nc2c(C(=O)NCc3ccccc3Cl)cnn2c(C)c1Cc1c(F)cccc1Cl,8.2µM,.,/,.,8.2µM,/
COc1ccc(NC(=O)c2cc(-c3cc(F)ccc3OC)n[nH]2)cn1,?,.,.,.,?,.
COc1ccc(NC(=O)C2CCCN(C(=O)c3cnn(-c4ccc(F)cc4)c3-n3cccc3)C2)cc1 (stereo unspecified),/,.,/,.,/,/
CCOc1ccc(NC(=O)Cc2ccc(NC(=O)N3CCCCc4ccccc43)cc2)cc1,5.17µM,.,/,.,5.17µM,/
COc1ccc(CCNCc2c(C(=O)O)c(C)n(Cc3cccc(Cl)c3)c2C)c(OC)c1OC,.,.,/,.,?,/
N=C1/C(=C\c2ccc(-c3ccc(C(=O)O)cc3)o2)C(=O)N=C2SC=C(c3ccccc3)N12,?,.,.,.,?,.
CN(C)c1ccc(C2Nc3cccc4cccc(c34)N2)cc1,23µM,.,.,?,?,.
CC(=O)c1cccc(-c2ccnc3c2CC(C(=O)Nc2ccccc2)O3)c1 (stereo unspecified),?,20.6µM,.,.,16.4µM,.
Cc1ccc2cc(CCl)c(Cl)nc2c1,21µM,.,.,.,16µM,.
O=C(NCCC1CCCCN1S(=O)(=O)c1ccccc1)C(=O)Nc1ccc(F)cc1F (stereo unspecified),18.4µM,?,.,?,18.4µM,.
Cn1c(=O)c2c(SCC(=O)Nc3ccc4c(c3)OCCO4)nc(CC(C)(C)C)nc2n(C)c1=O,?,.,.,.,25.9µM,.
CC(=O)c1c(C)[nH]c(C(=O)OCC(=O)c2c(N)n(CC(C)C)c(=O)n(C)c2=O)c1C,23µM,.,.,.,?,.
CC(C)CCn1nc(C(=O)OCC(=O)NC(C)c2ccccc2)c2ccccc2c1=O (stereo unspecified),.,.,.,.,.,.
